Experimental data published in ChEMBL document CHEMBL3988442, “University of Dundee, Small-Polar-MMV Screening Library” (2021).
Among all 48,000 compounds or so, about 13,000 (27%) showed an effect of 50% or more. The list shows a part of the results.

system: Wolbachia pipientis; experiment: Anti-Wolbachia Cell-Based Screen; format: functional; parameters: scale not given: in the data most compounds retested in dose-response had high values; conditions: 5 µM

Compared with `Cc1sc2nc(C(F)(F)F)nc(N3CCC(NS(C)(=O)=O)CC3)c2c1C`, `CS(=O)(=O)NCc1noc2c1CN(C(=O)C1CC1)CC2` is higher in “Percent Effect” value: 11.4% for the first, 103.2% for the second.

Compared with `CCn1ncc2c1CCCC2NCC1=Cc2ccccc2OC1` (stereo unspecified), `Cc1cnn(CC2CCCN2c2ncnc3ccccc23)c1` (stereo unspecified) is lower in “Percent Effect” value: -5.815% for the first, -22.63% for the second.

First: CC(=O)N1CC2(CCCN(Cc3ccc(Cl)cc3)C2)Cc2ccccc21 (stereo unspecified)
Second: CC(=O)N1CC2(CCN(Cc3ccc(Cl)cc3)C2)Cc2ccccc21 (stereo unspecified)
The “Percent Effect” value of the first is higher: 131.8% for the first, 116.3% for the second.

First: CC(=O)N1CCCC2(CCN(Cc3ccc(Cl)c(F)c3)C2)C1 (stereo unspecified)
Second: CC(=O)N1CCCC2(CCN(Cc3ccc(Cl)c(C(F)(F)F)c3)C2)C1 (stereo unspecified)
The “Percent Effect” value of the first is lower: 9.026% for the first, 13.59% for the second.

Compared with `CC(=O)N1CCC2(CCCN(Cc3ccc(Cl)c(C(F)(F)F)c3)C2)C1` (stereo unspecified), `COCC(=O)N1CCC2(CCCN(Cc3ccc(Cl)cc3)CC2)CC1` is lower in “Percent Effect” value: 5.734% for the first, -3.814% for the second.

Compared with `CC(=O)N1CC2(CCN(Cc3ccc(Cl)cc3)CC2)Cc2ccccc21`, `Cc1ncsc1CN1CCC2(CC1)CC(=O)N(Cc1ccc(Cl)cc1)C2` is lower in “Percent Effect” value: 118.6% for the first, -0.4744% for the second.

Going from `Cc1cc(C(=O)N2CCN(CC(O)Cn3cccn3)CC2)c(C)o1` (stereo unspecified) to `Cc1nc(-c2cccs2)ccc1C(=O)N1CCN(CCO)CC1`, the “Percent Effect” value falls from 3.42% to -3.936%.

Compared with `CN1CCC(N2CCOC[C@H]2c2nc(-c3ccncc3)c[nH]2)CC1`, `c1cc(-c2c[nH]c([C@@H]3COCCN3C3CCCCC3)n2)ccn1` is higher in “Percent Effect” value: -3.647% for the first, -0.01712% for the second.

First: CNS(=O)(=O)c1ccc(C(=O)NC2CCc3nc(C)cn3C2)o1 (stereo unspecified)
Second: CS(=O)(=O)NCc1noc2c1CN(C(=O)c1ccsc1)CC2
The “Percent Effect” value of the first is lower: -2.01% for the first, 8.076% for the second.

Compared with `Cc1nccc(NCc2cc3n(n2)CCCN(S(C)(=O)=O)C3)n1`, `Cc1nccc(NCc2cncc3c2CCN(S(C)(=O)=O)C3)n1.Cl` is higher in “Percent Effect” value: -4.835% for the first, 65.34% for the second.

Compared with `Cc1cnc(N2CCc3c(CNc4ccnc(C)n4)cncc3C2)nc1.Cl`, `Cc1nc(N)nc(N2CCOc3ccc(CO)cc3C2)c1C` is lower in “Percent Effect” value: 94.65% for the first, -10.79% for the second.

First: CN1C(=O)CC(C(=O)O)C12CCN(Cc1cc(F)ccc1Cl)CC2 (stereo unspecified)
Second: O=C([C@H]1CCS(=O)(=O)[C@@H]2CN(Cc3ccc(F)cc3)C[C@H]12)N1CCCC1
The “Percent Effect” value of the first is lower: -13.17% for the first, -0.8548% for the second.

Going from `CN(C)C(=O)c1cc(-c2ccncc2)[nH]n1` to `CN(C)C(=O)c1cc(-c2ccccc2)[nH]n1`, the “Percent Effect” value rises from 116.7% to 125.1%.

Compared with `O=C(NCCn1nc2ccccn2c1=O)c1cc(-c2ccccc2)[nH]n1`, `c1ccc(-c2nnc(CNCCn3cccn3)o2)cc1` is lower in “Percent Effect” value: 1.619% for the first, -4.985% for the second.

Going from `Cc1ccn(CC(=O)Nc2cc(-c3ccncc3)[nH]n2)n1` to `Cc1ccnn1CC(=O)Nc1cc(-c2ccncc2)[nH]n1`, the “Percent Effect” value falls from -0.1185% to -6.833%.

First: Cc1nc(-c2cccc(C(=O)N(C)C)c2)cs1
Second: Cc1ncc(CN(C)C(=O)Nc2cccc(N3CCOC3=O)c2)s1
The “Percent Effect” value of the first is lower: -24.42% for the first, -2.518% for the second.

Compared with `CC1=C[C@@H](CN2CCC(CO)CC2)[C@H](C(C)C)C[C@H]1Cc1nnc(C)o1`, `CCc1ccc(CNCC2CCN(CCO)CC2)cc1` is lower in “Percent Effect” value: -9.335% for the first, -51.45% for the second.

First: COc1ccc(CN2C[C@@H](F)[C@@H](OCc3nc4ccccc4[nH]3)C2)cn1
Second: COCCC(=O)N1Cc2cnc(Cc3ccc(OC)cc3)nc2C1
The “Percent Effect” value of the first is higher: -8.557% for the first, -12.22% for the second.

Compared with `CC(NC(=O)c1ccc2c(c1)OCC(=O)N2)c1ccccc1F` (stereo unspecified), `O=C1COc2ccc(C(=O)NS(=O)(=O)c3ccc(F)cc3F)cc2N1` is higher in “Percent Effect” value: -1.956% for the first, 1.32% for the second.

First: CCc1ccc(OCC(O)CN2CCN(CC)CC2)cc1 (stereo unspecified)
Second: CCc1ccc(OCC(O)CN2CCN(CCO)CC2)cc1.Cl.Cl (stereo unspecified)
The “Percent Effect” value of the first is lower: 71.19% for the first, 85.64% for the second.

First: CCc1ccc(OCC(O)CN2CCC(O)CC2)cc1 (stereo unspecified)
Second: CCN1CCN(CC(O)c2ccc(OC(F)(F)F)cc2)CC1 (stereo unspecified)
The “Percent Effect” value of the first is higher: 11.05% for the first, 1.039% for the second.

Going from `Cc1c(C)n(CC(O)CN2CCN(CCO)CC2)c2c(Cl)cccc12.Cl` (stereo unspecified) to `CS(=O)(=O)CCN1CCN(c2ccc(Cl)cn2)CC1`, the “Percent Effect” value falls from 3.197% to -5.169%.

First: Cc1n[nH]cc1CNC1(Cc2ccc(Br)cc2)CCCCC1
Second: O=C(Cc1ccc(F)cc1)NCc1ccc(C(=O)O)o1
The “Percent Effect” value of the first is higher: 13.31% for the first, -2.994% for the second.

Going from `CC(C)c1nc(/C=C/c2ccc(O)c(Cl)c2)ncc1C(=O)O` to `CC(C)NC(=O)CN(C)C1CCN(c2ccc(Cl)cn2)CC1`, the “Percent Effect” value falls from 6.301% to -2.588%.

Going from `CN(C)S(=O)(=O)N1CCCC1C(=O)N1CCSCC1` (stereo unspecified) to `Cc1nc2c(c(=O)n1C)CN(C(=O)C1CCN(C(=O)C3CCC3)CC1)C2`, the “Percent Effect” value rises from -27.44% to -3.258%.

First: CC(C)CNC(=O)[C@H]1CCS(=O)(=O)[C@@H]2CN(CC(C)C)C[C@H]12.O=C(O)C(F)(F)F
Second: Cc1ccc(CN2C[C@@H]3[C@@H](C(=O)NCC(C)C)CCS(=O)(=O)[C@@H]3C2)cc1.O=C(O)C(F)(F)F
The “Percent Effect” value of the first is lower: 102.6% for the first, 114.4% for the second.

Going from `CC(C)CNC(=O)[C@H]1CCS(=O)(=O)[C@@H]2CN(Cc3ccc(Cl)cc3)C[C@H]12.O=C(O)C(F)(F)F` to `CC(C)CNC(=O)[C@H]1CCS(=O)(=O)[C@@H]2CN(Cc3ccc(F)cc3)C[C@H]12.O=C(O)C(F)(F)F`, the “Percent Effect” value rises from 20.84% to 118.4%.

Compared with `Cc1ccc(CN2C[C@@H]3[C@@H](C(=O)N4CCCC4)CCS(=O)(=O)[C@@H]3C2)cc1.O=C(O)C(F)(F)F`, `Cc1ccc(CN2C[C@@H]3[C@@H](C(=O)NCC4CC4)CCS(=O)(=O)[C@@H]3C2)cc1.O=C(O)C(F)(F)F` is higher in “Percent Effect” value: -5.739% for the first, 110.7% for the second.

Compared with `CC(C)CNC(=O)[C@H]1CCS(=O)(=O)[C@@H]2CN(Cc3cccnc3)C[C@H]12`, `Cc1cccc(CN2C[C@@H]3[C@@H](C(=O)NCC(C)C)CCS(=O)(=O)[C@@H]3C2)c1.O=C(O)C(F)(F)F` is higher in “Percent Effect” value: 94.11% for the first, 114% for the second.

First: C=C(C)COc1cccc(C(=O)N2CCC3(CC2)CN(C)CCN3C)c1
Second: COc1cc(C)nc(N2CCN(C(=O)CCc3cccs3)CC2)n1
The “Percent Effect” value of the first is higher: -0.7727% for the first, -2.18% for the second.

Going from `COCc1nc2cc(NCc3nc(C)cs3)ccc2o1` to `OCCOc1cc(F)ccc1NCc1nc(-c2cccs2)no1`, the “Percent Effect” value rises from 14.28% to 14.46%.

Going from `COCCN1CC(C(=O)N(C)Cc2csc(C)n2)CC1=O` (stereo unspecified) to `COCCC(=O)N1Cc2nc3c(C)c(-c4cccs4)nn3c(O)c2C1`, the “Percent Effect” value rises from 9.291% to 108.4%.

Going from `O=C(O)c1cc(-n2cc3c(n2)CCC3)cc(S(=O)(=O)NC2CCCC2)c1` to `CS(=O)(=O)NCc1noc2c1CN(C(=O)C1CCC1)CC2`, the “Percent Effect” value rises from -14.64% to 102.9%.

First: CC(C)CNC(=O)[C@H]1CCS(=O)(=O)[C@@H]2CN(Cc3cccc(Cl)c3)C[C@H]12.O=C(O)C(F)(F)F
Second: O=C(NC1CCC1)[C@H]1CCS(=O)(=O)[C@@H]2CN(CCc3ccccc3)C[C@H]12.O=C(O)C(F)(F)F
The “Percent Effect” value of the first is higher: 11.74% for the first, 0.08141% for the second.

Going from `CC(SCCC(=O)NC(N)=O)c1cccc(F)c1` (stereo unspecified) to `CCc1noc(CN(CC(=O)N2CCCCC2)c2cccc(C)c2)n1`, the “Percent Effect” value rises from -9.647% to 13.21%.

Going from `CN(C)CC(=O)N1Cc2nnn(C)c2C(COCC2CC2)C1` (stereo unspecified) to `CN(C)CC(=O)N1CC(c2nn(C)c3nccnc23)C1`, the “Percent Effect” value rises from -6.376% to 96.82%.

Compared with `CC(=O)N1CCC(c2nn(C)c3nccnc23)C1` (stereo unspecified), `COc1cc(N2C[C@@H](C)[C@](O)(C3CC3)C2)ncn1` is lower in “Percent Effect” value: 104.2% for the first, -12.89% for the second.

Going from `CC(C)N(C(=O)c1csc(-c2ccoc2)n1)C1CCOCC1` to `CC(Sc1nnnn1C1CCOCC1)C(=O)NC1CCCCC1` (stereo unspecified), the “Percent Effect” value rises from -5.774% to -2.14%.

First: COCC(=O)N1Cc2nc3c(C)c(-c4cccs4)nn3c(O)c2C1
Second: Cc1c(-c2cccs2)nn2c(O)c3c(nc12)CN(C(=O)C1CC1)C3
The “Percent Effect” value of the first is higher: 99.09% for the first, 98.04% for the second.

Going from `CCc1ncc2c(n1)CN(C(=O)COC)C2` to `COCC(=O)N1CCc2c(CNS(C)(=O)=O)n[nH]c2C1`, the “Percent Effect” value rises from 5.323% to 5.679%.

First: Cc1nc2c(c(=O)n1C)CN(C(=O)C1CCCN(C(N)=O)C1)C2 (stereo unspecified)
Second: O=C(c1ccnnc1)N1CCc2onc(CN3CCCC3)c2C1
The “Percent Effect” value of the first is higher: 11.31% for the first, -11.85% for the second.

Compared with `CCc1ccc(CN2CC[C@H]3C[C@H](c4nnc(C)[nH]4)O[C@@H]3C2)o1.O=C(O)C(F)(F)F`, `CC(=O)NCc1noc2c1CN(CCN1CCCC1)CC2.O=C(O)C(F)(F)F.O=C(O)C(F)(F)F` is lower in “Percent Effect” value: -6.047% for the first, -16.49% for the second.

Going from `C[C@@H]1CN(c2cc(N3CCC(O)CC3)ncn2)C[C@@]1(O)C1CC1` to `C[C@@H]1CN(c2ccc(Cl)cn2)C[C@@]1(O)C1CC1`, the “Percent Effect” value rises from -16.8% to 109.5%.

Going from `C[C@@H]1CN(c2ccc(Cl)cn2)C[C@]1(C)O` to `COc1ccc(OCc2cc(C(=O)N3CC=CC3)n[nH]2)c(Cl)c1`, the “Percent Effect” value falls from 110.4% to 6.358%.

First: CCS(=O)(=O)N1CCC(c2nnc(CN3CCCC3)n2C2CC2)CC1
Second: CCC(=O)N1CCc2onc(CNS(C)(=O)=O)c2C1
The “Percent Effect” value of the first is lower: -2.411% for the first, 86.89% for the second.

Going from `Cc1ccoc1-c1nnc(CNCCn2cccn2)o1` to `Cc1cnn(CCNCc2nnc(-c3occc3C)o2)c1`, the “Percent Effect” value rises from -4.902% to 122.9%.

Compared with `Cc1ccc(-c2cc(CNCCn3cc(C)cn3)on2)cc1`, `Cc1cnn(CCNCc2cc(C)no2)c1` is higher in “Percent Effect” value: -23.87% for the first, 0.9077% for the second.

Going from `Cc1cnn(CCNC(C)c2nnc(-c3ccccc3)o2)c1` (stereo unspecified) to `Cc1ccc(-c2nnc(C(C)NCCn3cc(C)cn3)o2)cc1` (stereo unspecified), the “Percent Effect” value rises from -3.26% to 8.064%.

Compared with `Cc1cnn(CCNCc2nc(COc3ccc(F)cc3)no2)c1`, `Cc1cnn(CCNCc2nnc(-c3ccc(F)cc3)o2)c1` is higher in “Percent Effect” value: -9.095% for the first, 123.4% for the second.

Compared with `Cc1cnn(CCNCc2nnc(-c3ccccc3)o2)c1`, `COc1ccc(-c2nnc(CNCCn3cc(C)cn3)o2)cc1` is lower in “Percent Effect” value: 127.3% for the first, 93.96% for the second.

`Cc1cnn(CCNCc2csc(-c3ccc(F)cc3)n2)c1` was tested, and the “Percent Effect” value was 0.7899%.
